Test results from PubChem BioAssay (NCATS).
“And” between values parts separate entries of the source, which are not always exact repeats. Equal values may be shown once. Results filed as inconclusive are left out. The source made the active and inactive calls. Unless noted, calls follow the shape of the dose curve; as a rule, active = well fitted curve in the direction sought with a large enough effect; inconclusive = small, poorly fitted or top-dose-only effect, or another doubt; inactive = no such curve, though single readings can be large; an effect the other way counts as inactive or inconclusive.

Legend:
[1] = Cell Viability - LYMP2-010 (AID 981);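 also: cells exposed to compound for 24 hours at 37 °C; % is scaled to controls: 0 for no effect and ±100 for the full control effect; nearly all actives have a fitted effect of over 55% in size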
Summary of the method: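 Acute toxicity is scored as a concentration-dependent loss of cellular ATP in human lymphoblastoid cells after 24 hr compound exposure in complete medium. Tetraoctylammonium bromide is the positive control.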

[2] = Cell Viability - LYMP2-016 (AID 984);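 also: cells exposed to compound for 24 hours at 37 °C; % is scaled to controls: 0 for no effect and ±100 for the full control effect; nearly all actives have a fitted effect of over 55% in size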
Summary of the method: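 Cells were seeded at 2500 per well and rested 5 hr before a 24 hr compound exposure at 37 C. Viability was then gauged as cellular ATP by luciferase luminescence, with AC50 values fitted to the Hill equation.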

[3] = Cell Viability - LYMP2-018 (AID 985);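 also: plate controls were DMSO only for no effect and tetraoctylammonium bromide at 92 µM for full effect; nearly all actives have a fitted effect of over 50% in size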
Summary of the method: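 Acute cytotoxicity is scored as a concentration-dependent drop in intracellular ATP after 24 hr exposure of the lymphoblastoid line in complete culture medium, measured by luciferase luminescence. Potency is expressed as AC50 from Hill modelling.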

[4] = Cell Viability - LYMP2-020 (AID 986);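 also: cells exposed to compound for 24 h at 37 °C; plate controls were DMSO only for no effect and tetraoctylammonium bromide at 92 µM for full effect; nearly all actives have a fitted effect of over 55% in size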
Summary of the method: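 Acute cytotoxicity in a human lymphoblastoid line is scored as a concentration-dependent fall in cellular ATP after 24 hr at 37 C in complete medium. The positive control is tetraoctylammonium bromide, and potency is given as Hill-fit AC50.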

[5] = Cell Viability - LYMP2-022 (AID 987);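 also: 0% = DMSO alone and full effect = tetraoctylammonium bromide at 92 µM; nearly all actives have a fitted effect of over 55% in size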
Summary of the method: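 Acute toxicity in a human lymphoblastoid line is scored as decreased intracellular ATP after 24 hr compound treatment at 37 C. ATP is measured by CellTiter-Glo luminescence; curves are fitted with the Hill equation to give AC50.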

[6] = Cell Viability - LYMP2-024 (AID 988);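 also: plate controls were DMSO only for no effect and 92 µM tetraoctylammonium bromide for full effect; nearly all actives have a fitted effect of over 60% in size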
Summary of the method: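 Acute toxicity is measured as concentration-dependent loss of intracellular ATP in a human lymphoblastoid line treated 24 hours at 37 C. Luciferase luminescence quantifies ATP; AC50 values come from standard Hill-equation modelling.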

[7] = Cell Viability - LYMP2-026 (AID 989);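 also: cells exposed to compound for 24 h at 37 °C; % is scaled to controls: 0 for no effect and ±100 for the full control effect; nearly all actives have a fitted effect of over 50% in size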
Summary of the method: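 Concentration-dependent loss of intracellular ATP in human lymphoblastoid cells after 24 hr at 37 C, quantified by luciferase luminescence. AC50 derived from standard Hill equation.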

[8] = molecular target: Alpha-galactosidase A (Homo sapiens) (UniProt P06280); experiment: Counterscreen for Glucocerebrosidase Inhibitors: qHTS Assay for Human alpha-Galactosidase at pH 4.5 (AID 992); also: 0% is about no effect
Sequence of Alpha-galactosidase A (Homo sapiens) (P06280 whole entry, looked up): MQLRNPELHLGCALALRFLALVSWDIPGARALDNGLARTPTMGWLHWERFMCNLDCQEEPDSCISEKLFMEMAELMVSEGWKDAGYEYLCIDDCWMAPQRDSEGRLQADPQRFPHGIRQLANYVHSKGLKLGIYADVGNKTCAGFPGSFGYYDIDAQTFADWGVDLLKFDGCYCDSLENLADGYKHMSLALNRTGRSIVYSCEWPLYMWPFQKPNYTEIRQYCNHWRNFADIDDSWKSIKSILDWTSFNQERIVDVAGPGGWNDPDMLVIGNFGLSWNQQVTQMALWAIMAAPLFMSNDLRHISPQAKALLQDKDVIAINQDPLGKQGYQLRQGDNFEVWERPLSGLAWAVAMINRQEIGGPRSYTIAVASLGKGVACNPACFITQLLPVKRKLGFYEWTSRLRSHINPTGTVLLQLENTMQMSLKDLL
Summary of the method: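 Enzyme at 2 nM final was combined with compound (0.7 nM to 77 uM) and 80 uM 4-methylumbelliferyl alpha-D-galactopyranoside in 50 mM citric acid, 0.005% Tween-20, pH 4.5. After 20 min at room temperature, fluorescence was read (Ex 365/Em 440 nm); AC50 came from Hill fits.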

[9] = Cell Viability - LYMP1-002 - Assay at 24 hr (AID 993); also: % is scaled to controls: 0 for no effect and ±100 for the full control effect
Summary of the method: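 qHTS, LYMP1-002 lymphoblastoid, 24 h cpd, 37 C, CellTiter-Glo ATP luminescence; AC50 via Hill eq.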

[10] = Cell Viability - LYMP1-002 - Assay at 40 hr (AID 994);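 also: 0% = DMSO only and full inhibition = 92 µM tetraoctylammonium bromide; nearly all actives have a fitted effect of over 60% in size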
Summary of the method: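 Viability in the human lymphoblastoid line was measured as intracellular ATP via CellTiter-Glo after 40 hr compound exposure. Tetraoctylammonium bromide served as positive control.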

[11] = molecular target: alpha-glucosidase (Oryza sativa, rice) (UniProt Q653V4); experiment: Counterscreen for Glucocerebrosidase Inhibitors: qHTS Assay for Rice alpha-Glucosidase at pH 5.0 (AID 997);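 also: 0% = full activity with enzyme and -100% = basal without enzyme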
Summary of the method: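 Rice alpha-glucosidase (4 nM final) with 400 uM 4-methylumbelliferyl-alpha-D-glucopyranoside in citrate buffer pH 5.0, 20 min at room temperature, stopped at pH 10; fluorescence 365/440 nm, compounds 0.7 nM–77 uM, AC50 from Hill fits.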

[12] = molecular target: DNA repair nuclease/redox regulator APEX1 (Homo sapiens) (UniProt P27695); experiment: qHTS Validation Assay for Inhibitors of the Human Apurinic/apyrimidinic Endonuclease 1 (APE1) (AID 1705; also: potency is read from the fitted curve at half-maximal effect;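 as to activity change, negative = inhibition: TAMRA fluorescence gain over two minutes as APE1 cuts a quenched THF abasic duplex; % is scaled to controls: 0 for no effect and ±100 for the full control effect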)
Sequence of DNA repair nuclease/redox regulator APEX1 (Homo sapiens) (P27695 whole entry, looked up): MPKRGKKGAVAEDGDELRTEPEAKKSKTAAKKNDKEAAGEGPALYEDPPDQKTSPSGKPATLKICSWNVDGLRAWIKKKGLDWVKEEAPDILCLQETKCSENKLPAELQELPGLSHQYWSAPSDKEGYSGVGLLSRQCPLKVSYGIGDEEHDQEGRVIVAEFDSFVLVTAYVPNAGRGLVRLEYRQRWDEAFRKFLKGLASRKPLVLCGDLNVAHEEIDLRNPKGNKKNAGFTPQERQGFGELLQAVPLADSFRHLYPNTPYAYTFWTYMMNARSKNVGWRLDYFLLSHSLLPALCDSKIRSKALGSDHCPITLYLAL
Summary of the method: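 qHTS, 1536-well. APE1 + cpd 15 min RT → 50 nM TAMRA/BHQ-2 THF-abasic dsDNA substrate → kinetic fluorescence, 3 reads/60 s; delta(read3−read1) = reaction progress. No-enzyme buffer = negative control.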

[13] = Counterscreen for APE1 Inhibitors: Fluorescent Dye Displacement Validation Assay (AID 1707);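 also: plate controls were ThO with dsDNA and no compound for no effect and ThO without dsDNA for full effect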
Summary of the method: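 Thiazole Orange displacement from dsDNA: 250 nM ThO with 50 nM TAMRA-labelled abasic-site (tetrahydrofuran) duplex in 50 mM Tris-HCl pH7.5, 50mM NaCl, 2 mM MgCl2, 0.01% Tween-20. Loss of endpoint fluorescence (ex 480 nm, em 540 nm) flags DNA binders.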

[14] = molecular target: Endonuclease 4 (Escherichia coli (strain K12)) (UniProt P0A6C1); experiment: Counterscreen for APE1 Inhibitors: qHTS Validation Assay for Inhibitors of Endonuclease IV (AID 1708); also: potency is read from the fitted curve at half-maximal effect; as to activity change, negative = inhibition: % is scaled to controls: 0 for no effect and ±100 for the full control effect
Summary of the method: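 Enzymatic AP-site incision assay using a double-stranded THF substrate labelled with TAMRA and BHQ-2; released fluorescence signals activity. Enzyme 2 nM, substrate 50 nM, 15 min compound preincubation.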

[15] = Cell Viability - LYMP2-014 (AID 983);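 also: cells exposed to compound for 24 h at 37 °C; plate controls were DMSO only for no effect and 92 µM tetraoctylammonium bromide for full effect; nearly all actives have a fitted effect of over 50% in size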
Summary of the method: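 Decrease in intracellular ATP after 24 hr treatment at 37 C, measured by luciferase luminescence, indicated cytotoxicity. Concentration-response data were fitted with the standard Hill equation to give AC50.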

[16] = qHTS for differential inhibitors of proliferation of Plasmodium falciparum line 7G8 (AID 1815);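 also: parasite growth measured after three days of incubation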; also: potency is read from the fitted curve at half-maximal effect;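 as to activity change, negative = inhibition: plate controls were vehicle wells for no effect and reference inhibitor wells for full effect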
[17] = qHTS Assay for Lipid Storage Modulators (AID 1519; calls by dose curve; as to activity change, negative = inhibition: % is scaled to controls: 0 for no effect and ±100 for the full control effect); conditions: Drosophila S3 cells, BODIPY lipid droplet/cell ratio, laser cytometry, cells loaded with oleic acid; for activity change, negative = inhibition: at 57.5 µM (top of the series)
Summary of the method: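 Cells seeded at 5,000 per well were treated with compounds over a concentration series and loaded with oleic acid (400 uM, as added). Lipid droplet fluorescence (488 nm excitation, 500-530 nm channel) was read by laser-scanning cytometry and normalized to 20 uM Triacsin C.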

[18] = qHTS for differential inhibitors of proliferation of Plasmodium falciparum line GB4 (AID 1816); conditions: Potency: Plasmodium falciparum GB4 proliferation inhibition;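 also: parasite growth measured after 72 h incubation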; also: potency is read from the fitted curve at half-maximal effect;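 as to activity change, negative = inhibition: 0% = vehicle DMSO and -100% = reference inhibitor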
[19] = qHTS for differential inhibitors of proliferation of Plasmodium falciparum line 3D7 (AID 1876); also: potency is read from the fitted curve at half-maximal effect
[20] = measured here: cell count channel max response
[21] = measured here: lipid channel max response

NC(=O)c1ncn([C@@H]2O[C@H](CO)[C@@H](O)[C@H]2O)n1
inactive: Potency [1] | Potency [2] | Potency [3] | Potency [4] | Potency [5] | outcome [6] | Potency [7] | outcome [8] | Potency [9] | Potency [10] | outcome [11] | Potency [12] | Potency [13] | Potency [14]

[Cl][In]([Cl])[Cl]
inactive: Potency [1] | outcome [15] | Potency [2] | Potency [3] | Potency [4] | Potency [5] | outcome [6] | Potency [7] | Potency [9] | Potency [10]

COc1ccccc1O
inactive: Potency [1] | outcome [15] | Potency [2] | Potency [3] | Potency [4] | Potency [5] | outcome [6] | Potency [7] | Potency [9] | Potency [10]

C[C@]12CC[C@@H]3c4ccc(O)cc4CC[C@H]3[C@@H]1CCC2=O
inactive: outcome [8] | outcome [11] | Potency [12] | Potency [13]
active: Potency [16] 3980 nM

Cc1cc2nc3c(=O)[nH]c(=O)nc-3n(C[C@H](O)[C@H](O)[C@H](O)CO)c2cc1C
inactive: Potency [1] | outcome [15] | Potency [2] | Potency [3] | Potency [4] | Potency [5] | outcome [6] | Potency [7] | Potency [9] | Potency [10]

CCN(CC)CCCC(C)Nc1c2ccc(Cl)cc2nc2ccc(OC)cc12 (configuration not stated)
active: Potency [12] 15800 nM | Potency [14] 12600 nM | Potency [16] 178 nM | Potency [18] 89.1 nM | Potency [19] 100 nM
inactive: activity change, negative = inhibition [17] 9.16% and 1.41%
14.1% and -23.7%: max response [17, 21]
2.35% and -26.6%: max response [17, 20]

O=C1O[C@H]([C@@H](O)CO)C(O)=C1O
inactive: outcome [15] | Potency [2] | Potency [3] | Potency [4] | Potency [5] | outcome [6] | Potency [7] | Potency [9] | Potency [10]

CC(=O)OCC(=O)[C@@]1(O)CC[C@H]2[C@@H]3CCC4=CC(=O)CC[C@]4(C)[C@H]3C(=O)C[C@@]21C
inactive: outcome [8] | outcome [11] | Potency [12] | Potency [13] | Potency [14] | Potency [16] | Potency [18] | Potency [19]

CC1(C)[C@@H]2CC[C@@]1(C)C(=O)C2
inactive: Potency [1] | outcome [15] | Potency [2] | Potency [3] | Potency [4] | Potency [5] | outcome [6] | Potency [7] | Potency [9] | Potency [10] | activity change, negative = inhibition [17] 1.5%
-8.09%: max response [17, 20]
-6.29%: max response [17, 21]
